The campaign covered roughly 3,400 compounds. About 840 (25%) were called active. Not shown: some 11% with an inconclusive outcome. Not all results are given here. Potency and affinity values are given separately. Values without a mark were called inactive.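 The calls were made as follows: active = fitted half-maximal concentration of signal decrease at or below twice the sample's top tested concentration; inconclusive = flat curve between -70 and -30 percent, or poor fit; inactive = flat within 30 percent, signal rise, or potency above limit.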

The nature of this assay: T. gondii growth inhibition with IFN-gamma, dose response, cell-based, ME49Luc, HeLa, luciferase, 72 h (AID 1259418). Conditions: T. gondii ME49Luc in IFN-y HeLa, active compounds read low, -100% = high-dose IFN-γ control wells; at 19.5 µM unless noted.
For `COc1ccc(-c2nc(Nc3ccc(C)c(C)c3)c3ccccc3n2)cc1`, the max activity was 21.6% [at 0.16 µM].
Then `CC1(C)C2CCC1(CS(=O)(=O)O)C(=O)/C2=C\c1ccc(/C=C2/C(=O)C3(CS(=O)(=O)O)CCC2C3(C)C)cc1`, with 14.9%; and `CCn1c(C2CCCN(C(=O)CCN3CCCCCC3=O)C2)nn(C)c1=O` (centres undefined), with 20.9%.
In the case of `CN1C(=O)CCc2cc(NC(=O)c3ccnn3C)ccc21`, the max activity was 26.8%.
Take `Cc1cc2cc(CNc3ncnc4c3nnn4C)ccc2[nH]1`: the max activity is 9.49% [at 10 µM].
To `COc1ccc(C)cc1NC(=O)Nc1ccc(-c2nc(-c3cccc(Br)c3)co2)cc1` belongs -11.7% [at 0.35 µM]; to `CC1CCCCN1CCNS(=O)(=O)c1cc(-c2nc(C(C)(C)C)cs2)cs1` (centres undefined), -20.5%.
Then `COc1ccc(-c2nc(N3CCC(Cc4ccccc4)CC3)c3ccccc3n2)cc1`, with 16.4%.
With `Cc1ccc(-c2coc(-c3ccc(NC(=O)Cc4cccs4)cc3)n2)cc1`, the max activity was -53.8% [at 0.68 µM].
`COc1cccc(CNC2=NCCNC23CCN(S(=O)(=O)c2ccc(C(C)C)cc2)CC3)c1`: the max activity was -13.5% [at 0.35 µM].
Then `Cc1nc(CCNC(=O)[C@H]2CCCN2S(=O)(=O)c2ccc(C(C)(C)C)cc2)cs1`, with 7.93% [at 5 µM]; and `CCCCC(=O)N1CCC(C(=O)NCCc2csc(-c3ccccc3)n2)CC1`, with 6.78% [at 2.6 µM]; and `CCc1nc(OCC(=O)Nc2ccc3c(c2)OCO3)c2ccccc2n1`, with 23.2% [at 10 µM].
For the molecule `CCOC(=O)C1CCCN(S(=O)(=O)c2cc(-c3nc(C)c(C)s3)sc2C)C1` (centres undefined), the max activity was 14.9% [at 0.16 µM].
As for `COc1ccc2c(c1)NC1(CCN(C(=O)c3ccc(C(C)(C)C)cc3)CC1)c1cccn1-2`, the max activity was -6.3% [at 0.35 µM].
Then `CN1C(=O)CCc2cc(NC(=O)C3CCCO3)ccc21` (centres undefined), with 17.1%; and `COc1cccc(-c2nc(CN(c3ccc(C)cc3)S(=O)(=O)c3cccs3)c(C)o2)c1OC`, with 2.85%; and `COc1ccc(N(Cc2nc(-c3ccccc3)oc2C)S(=O)(=O)c2cccs2)cc1`, with 14.6%.
As to `CCOc1ccc(N(Cc2nc(-c3ccccc3OCC)oc2C)S(=O)(=O)c2cccs2)cc1`, the max activity was 8.57% [at 10 µM].
Then `COc1ccccc1-c1nc(Cn2nnc(-c3nc(-c4ccc(SC)cc4)no3)c2C)c(C)o1`, with 10.9% [at 0.16 µM]; and `CCOc1ccc(NC(=O)Nc2ccc(-c3nc(-c4cc(C)ccc4C)co3)cc2)cc1`, with -9.48% [at 1.35 µM].
In the case of `CN1[C@H](CO)[C@@H]2c3ccccc3N(C(=O)C3CCCCC3)C[C@@H]21`, the max activity is 65.5%.
On to `CCN1Cc2c(C(=O)Nc3ccc(C)cc3)ncn2-c2ccccc2S1(=O)=O`, for which the max activity is 5.65%.
Then `CC(C)n1c(C(=O)Nc2cccc(F)c2)nc2c1CCN(Cc1ccccc1)C2`, with 12.5%; and `COc1ccc(CC(=O)N2CCC3(CC2)Nc2ccc(C)c(C)c2-n2cccc23)cc1OC`, with 11.1% [at 0.68 µM].
For the molecule `Cc1ccc(C)c(-c2coc(-c3ccc(NC(=O)Nc4ccccc4)cc3)n2)c1`, the max activity was 17.8% [at 0.16 µM].
Take `CCOCC1CC2(CCN(C(=O)COc3ccc(C)cc3)CC2)CO1` (centres undefined): the max activity is 14.2%.
To `O=C(CC1N=C2c3ccccc3N=C(SCc3cc(=O)n4cc(Cl)ccc4n3)N2C1=O)NC1CCCCC1` (centres undefined) belongs 36.6% [at 10 µM].
Then `FC(F)(F)c1cccc(N2CCN(c3nc(-c4ccc(Cl)cc4)nc4ccccc34)CC2)c1`, with -11.2% [at 0.16 µM].
In the case of `Cc1cccc(NC(=O)N2CCN(Cc3nc(-c4cccc(Cl)c4)oc3C)CC2)c1`, the max activity is 12.6%.
To `Cc1ccc(Cl)cc1NC(=O)N1CCN(Cc2nc(-c3cccc(Cl)c3)oc2C)CC1` belongs 11.1% [at 10 µM]; to `Cc1oc(-c2cccc(Cl)c2)nc1CN1CCN(C(=O)Nc2cccc(Cl)c2)CC1`, 10.8% [at 0.35 µM].
Consider `CCc1ccccc1NC(=O)N1CCN(Cc2nc(-c3cccc(Cl)c3)oc2C)CC1`, for which the max activity was 17.6% [at 10 µM].
To `CCc1nc(OCC(=O)Nc2cc(C)ccc2C)c2ccccc2n1` belongs 10.4% [at 2.6 µM]; to `Cc1ccc(CC(=O)N2CCC3(CC2)Nc2cc(F)ccc2-n2cccc23)cc1`, -4.79% [at 0.35 µM]; to `COc1ccc2c(c1)NC1(CCN(C(=O)c3ccccc3F)CC1)c1cccn1-2`, 8.8% [at 5 µM].
In the case of `CN1c2ccc(C#Cc3cccnc3)cc2[C@@H]2[C@@H](CCN2C(=O)c2cccc(F)c2)[C@H]1CO`, the max activity was 11.4%.
Regarding `CC(C)NC(=O)N1CC[C@@H]2[C@@H](CO)N(C)c3ccc(-c4ccc(F)cc4)cc3[C@@H]21`, the max activity was 26.2% [at 5 µM].
Then `CC(C)NC(=O)N1CC[C@@H]2[C@H]1c1cc(-c3ccc(F)cc3)ccc1N(C)[C@H]2CO`, with -31.5%; and `Fc1ccc(N2CCN(c3nc(-c4ccc(Cl)cc4)nc4ccccc34)CC2)cc1`, with 8.24%; and `CCCCC(=O)Nc1ccc(-c2nc(-c3ccc(C)cc3C)co2)cc1`, with 37.3% [at 10 µM].
To `O=S(=O)(c1cccs1)N1CCC2(CC1)NCCN=C2NCc1ccccc1Cl` belongs -8.05% [at 1.35 µM].
Turning to `Cc1ccc(S(=O)(=O)N2CCC3(CC2)NCCN=C3NCc2ccccc2F)c(C)c1`, the max activity was -12.4%.
Then `O=C(NCCc1csc(-c2ccccc2)n1)[C@H]1CCCN1C(=O)Cc1ccc(F)cc1`, with -17.3% [at 0.16 µM].
`CCc1nc(OCC(=O)Nc2ccc(C)cc2C)c2ccccc2n1`: the max activity is 12.9% [at 10 µM].
To `Cc1cc(C)cc(NC(=O)Nc2ccc(-c3nc(-c4ccccc4)co3)cc2)c1` belongs 19.9% [at 1.35 µM]; to `Cc1ccc(-c2nc(Cn3nnc(-c4nc(-c5ccc(OC(C)C)cc5)no4)c3C)c(C)o2)cc1`, 12.6% [at 0.16 µM]; to `Cc1cc(C)cc(NC(=O)N2CCN(Cc3nc(-c4ccccc4C)oc3C)CC2)c1`, 8.24% [at 1.35 µM].
Then `Cc1ccc(Cl)cc1NC(=O)Nc1ccc(-c2nc(-c3ccccc3)co2)cc1`, with -20.1% [at 0.16 µM]; and `Cc1ccc(-c2nc(Cn3nnc(-c4nc(-c5cccc(F)c5)no4)c3C)c(C)o2)cc1`, with 3.99%.
Then `Cc1ccc(C)c(-c2coc(-c3ccc(NC(=O)NCCc4ccccc4)cc3)n2)c1`, with 29.4%.
`OC[C@H]1[C@@H](c2ccc(C#Cc3ccccc3F)cc2)[C@@H]2CN(CC3CCOCC3)CCCCN12`: the max activity is 9.11% [at 1.2 µM].
Consider `C[C@H]1[C@H](NC(=O)/C(=N\OC(C)(C)C(=O)O)c2csc(N)n2)C(=O)N1S(=O)(=O)O`, for which the max activity was 14% [at 21 µM].
To `COc1ccc2c(c1)NC1(CCN(C(=O)Cc3ccccc3C)CC1)c1cccn1-2` belongs -9.29% [at 0.16 µM].
As for `CCc1nc(OCC(=O)Nc2ccc(C)cc2Br)c2ccccc2n1`, the max activity was -11.9% [at 2.6 µM].
To `COc1ccc(CCNc2nc(SCc3ccc(F)cc3)nc3ccccc23)cc1OC` belongs -14.5% [at 5 µM]; to `CCOC(=O)C(=O)Nc1ccc(-c2nc(-c3ccccc3)co2)cc1`, 10.7% [at 5 µM]; to `Cc1ccc(-c2nc(Cn3nnc(-c4nc(-c5cccc(Br)c5)no4)c3C)c(C)o2)cc1`, 7.23% [at 0.16 µM].
In the case of `CCOc1ccc(C(=O)N2CCC(C(=O)NCCc3csc(C)n3)CC2)cc1`, the max activity was 13.7%.
To `Cc1ccc(C)c(-c2coc(-c3ccc(NC(=O)Cc4cccs4)cc3)n2)c1` belongs 19.4%; to `O=C(CC1N=C2c3ccccc3N=C(SCc3cc(=O)n4ccccc4n3)N2C1=O)NCc1ccc(F)cc1` (centres undefined), 17.7% [at 2.6 µM]; to `COc1ccc(CCC(=O)N2CCC3(CC2)Nc2cc(F)ccc2-n2cccc23)cc1`, 14.7% [at 0.68 µM].
Consider `O=C(Nc1ccc(-c2nc(-c3cccc(Br)c3)co2)cc1)Nc1ccc2c(c1)OCCO2`, for which the max activity was 9.52% [at 0.16 µM].
Consider `Cc1ccc(-c2nc(CN3CCN(C(=O)Nc4cccc(C)c4C)CC3)c(C)o2)cc1`, for which the max activity is 12.5% [at 10 µM].
To `COc1ccc(CNc2nc(-c3ccc(OC)cc3)nc3ccccc23)cc1` belongs -17.8% [at 10 µM].
`COc1ccc(-c2nc(NCCC(C)C)c3ccccc3n2)cc1`: the max activity was -29.2% [at 0.68 µM].
To `COc1ccc(-c2nc(NCCN(Cc3ccco3)C3CCCC3)c3ccccc3n2)cc1` belongs -27.6% [at 2.6 µM].
With `CN(CCNc1nc(-c2ccc(Cl)cc2)nc2ccccc12)C1CCCCC1`, the max activity was -24.3% [at 2.6 µM].
Take `COc1ccc(-c2nc(NCc3ccccc3)c3ccccc3n2)cc1`: the max activity is 16.2%.
Then `CCCNc1nc(-c2ccc(OC)cc2)nc2ccccc12`, with -34.8% [at 0.35 µM].
To `CCCCNc1nc(-c2ccc(OC)cc2)nc2ccccc12` belongs 22.7%; to `COc1ccc(-c2nc(NCCCc3ccccc3)c3ccccc3n2)cc1`, -17% [at 1.35 µM]; to `Cc1ccc2[nH]cc(CCNC(=O)c3cc(-c4ccccn4)nc4ccccc34)c2c1`, 11.1%.
To `CCCCN(C)C(=O)Cn1c(=O)c(S(=O)(=O)c2ccccc2)cc2ccccc21` belongs 11.6%.

These data come from PubChem BioAssay AID1259418 (Broad Institute, 2018).
